Compounds with a hit are over-represented: about 11% of the library has one in this group of screens.
USP28 block = blocks human USP28 ubiquitin-rhodamine cleavage; Q96RU2; purified USP28, Ub-rhodamine cleavage fluorescence, 30 min; 3% of 47,000 active; AID 1645857; inhibition, % at 25 µM
OTUD3 inh = blocks human OTUD3 ubiquitin-rhodamine cleavage. Q5T2D3. purified OTUD3, Ub-rhodamine fluorescence, 2 h. inhibition, % at 25 µM. 0.7% of 47,000 active
USP17 inh = human USP17-like deubiquitinase inhibition; A8MUK1; purified USP17, Ub-rhodamine cleavage fluorescence, 3 h; inhibition, % at 50 µM; 6.5% of 47,000 active
Target sequence (A8MUK1 whole entry, looked up): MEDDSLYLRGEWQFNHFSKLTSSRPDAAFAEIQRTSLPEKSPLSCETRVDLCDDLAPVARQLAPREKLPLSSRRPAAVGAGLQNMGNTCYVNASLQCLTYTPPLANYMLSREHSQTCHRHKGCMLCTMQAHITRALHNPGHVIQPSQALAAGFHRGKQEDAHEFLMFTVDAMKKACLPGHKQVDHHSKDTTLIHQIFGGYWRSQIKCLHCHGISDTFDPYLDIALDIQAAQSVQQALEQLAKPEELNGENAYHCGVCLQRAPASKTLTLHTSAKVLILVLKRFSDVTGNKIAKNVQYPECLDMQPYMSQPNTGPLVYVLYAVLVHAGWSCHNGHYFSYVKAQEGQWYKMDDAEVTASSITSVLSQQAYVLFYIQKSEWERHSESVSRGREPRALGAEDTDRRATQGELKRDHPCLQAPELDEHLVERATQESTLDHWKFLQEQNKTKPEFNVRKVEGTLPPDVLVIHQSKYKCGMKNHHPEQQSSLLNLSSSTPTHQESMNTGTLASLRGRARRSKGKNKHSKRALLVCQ
USP30 inh = blocks human USP30 ubiquitin-rhodamine cleavage; Q70CQ3; purified USP30, Ub-rhodamine cleavage fluorescence; inhibition, % at 25 µM; 5.3% of 47,000 active; AID 1645860
Hits are given with their value; . = inactive; / = no result given. Rule as the data show it: active = inhibition above about 30%; inactive = the rest.

SMILES	USP28 block	OTUD3 inh	USP17 inh	USP30 inh
COc1ccc(S(=O)(=O)c2c[nH]c3ccc(C)cc3c2=O)cc1Cl	.	.	37.2	.
O=C(NCCN1CCOCC1)C1CCN(S(=O)(=O)c2ccc(Cl)cc2)CC1	.	.	.	35
Cc1ccc(NC(=O)C2Nc3ccccc3S(=O)(=O)N2)cc1C (centres undefined)	/	.	66	/
O=C(c1ccc2cc[nH]c2c1)N1CCC(Nc2cccnc2)C1 (centres undefined)	.	55	68	.
COc1ccc(NC(=O)c2cc3c(CO)cnc(C)c3oc2=Nc2cccc(F)c2)c(OC)c1	.	.	.	33
COCCN(Cc1cc2cc(C)ccc2[nH]c1=O)S(=O)(=O)c1ccc(Cl)cc1	.	.	33.1	.
O=C(COc1ccc(F)cc1)Nc1ccc2c(c1)CCC(=O)N2Cc1ccccc1	.	.	/	.
Cc1noc(-c2cc(=O)n(CC(=O)Nc3ccc(F)cc3F)c3ccccc23)n1	.	.	.	.
CCOC(=O)C1CCCN1C(=O)c1ccc(-c2ccccc2)cc1 (centres undefined)	.	.	.	.
COc1cc(OCC(=O)NC(C)C)cc2c1C(=O)O[C@@H](C)CCCC(=O)CCCCC2	.	.	.	.
COc1ccc(OC)c(CC(=O)NC2CC3(CCOCC3)Oc3ccccc32)c1 (centres undefined)	.	.	.	43.7
Cc1ccccc1Cn1ccc2ccn(Cc3cccnc3)c2c1=O	60	.	.	30
Cc1cnc(C(=O)N2CCC3(CCC(C)c4ccccc43)CC2)cn1 (centres undefined)	.	.	.	.
O=C(Cn1c(=O)c2sccc2n(CC(=O)NCCC2=CCCCC2)c1=O)NCc1ccccc1Cl	/	.	47.6	/
O=[N+]([O-])c1ccc2c(c1)nc1n2CCN(Cc2ccco2)C1	43	.	61	42
O=C(Cn1cnc(-c2noc(-c3cccnc3)n2)c1)N1CCN(c2ccccc2F)CC1	.	.	.	.
COc1ccc(/C(C#N)=C/c2cn[nH]c2)cc1	.	.	.	.
COc1ccc(F)cc1C(=O)N1CCOC(c2nc(C)cc(C)n2)C1 (centres undefined)	.	.	.	.
CN(C)c1ncc(-c2ccncc2)c(-c2ccoc2)n1	.	.	.	.
Cc1nc(N2CCOCC2)nc2c1COCC21CCN(Cc2ccccc2)C1 (centres undefined)	.	.	.	.
O=C(Cn1c(=O)ccn(Cc2ccc(F)cc2)c1=O)Nc1ccc(F)cc1	.	.	.	.
COc1ccc(-c2nc3c4c(ncn3n2)Oc2c(c(C)nn2-c2ccccc2)C4c2ccc(OC)c(OC)c2)cc1 (centres undefined)	.	.	.	.
O=C(Cc1coc2cc3c(cc12)CCC3)NC(Cc1ccccc1)c1nc2ccccc2[nH]1 (centres undefined)	.	.	47	.
COc1ccc(CCNC(=O)Cn2c(=O)c3sccc3n(Cc3cccc([N+](=O)[O-])c3)c2=O)cc1OC	.	.	.	44.5
O=C(Cn1c(=O)n(Cc2ccc(F)cc2)c(=O)c2ncccc21)Nc1ccccc1	.	.	.	65
SMILES	USP28 block	OTUD3 inh	USP17 inh	USP30 inh
Cc1ccc(NC(=O)NCc2nnnn2-c2ccc(C)c(C)c2)cc1	.	.	.	.
CSc1cccc(NC(=O)CCc2nc3cccnc3n2Cc2ccccc2)c1	.	.	48	.
Cc1ccc(S(=O)(=O)N2CCN(S(=O)(=O)N3CCCCCC3)CC2)cc1	.	.	.	40
COc1ccc(C)cc1NC(=O)COC(=O)CCCc1c[nH]c2ccccc12	.	.	.	.
NCCn1nc(C2CCN(C(=O)Cc3cccc(F)c3)C2)c2cccnc21 (centres undefined)	.	.	36.6	.
Cc1ccc(C(O)Cn2cc(C(=O)Nc3ccccc3)nn2)cc1 (centres undefined)	.	.	.	35.0
COc1ccc(NS(=O)(=O)c2cc(NC(=O)CCc3nc4ccccc4s3)ccc2C)cc1	.	.	59.6	35.2
Cc1ccc(-c2nn(-c3ccc(F)cc3)c3c2cnc2cc4c(cc23)OCCO4)cc1	.	.	.	.
COc1ccc(C2CC(c3ccc(OC)cc3)n3ncnc3N2C(=O)C2CC2)cc1 (centres undefined)	.	.	.	37.5
Cc1nc(-c2ccccc2)sc1C(=O)/C=C/c1ccccc1[N+](=O)[O-]	.	.	.	37.5
O=c1c2ccccc2n(Cc2ccccc2)c(=O)n1Cc1nc(-c2ccccc2)no1	.	.	.	30
O=[N+]([O-])c1c(Cl)cccc1-c1c[nH]cc1Cl	47.9	.	.	.
CCc1ccccc1NC(=O)CN1C[C@]2(NC(C)=O)CN(C)CC[C@@H]2[C@H]1c1ccccc1	.	.	.	.
CCN1CCSc2ccc(C(=O)Nc3ccccc3C(=O)c3ccccc3)cc21	.	.	.	.
CCOC(=O)c1c(-c2ccc(-c3ccccc3)cc2)cn2ccccc12	.	.	.	.
COc1ccccc1CN(C(=O)c1ccco1)C(C(=O)NC1CCCC1)c1ccc(Cl)cc1 (centres undefined)	.	.	.	48.2
CC(C)C1Cc2c(sc3nc(SCC(=O)Nc4cccc5ccccc45)nc(N)c23)CO1 (centres undefined)	.	.	52	.
O=C1CC(C(=O)N2CCc3ccccc3C2)CN1CCc1ccc(F)cc1 (centres undefined)	.	.	.	.
CC(=O)N1CC(=O)N(Cc2ccccc2)/C(=C/c2ccc(F)cc2)C1=O	.	.	.	.
COc1ccc(S(=O)(=O)N(CC(=O)NCc2ccc3c(c2)OCO3)c2ccc(F)cc2)cc1OC	.	.	34	38
O=C(NC(Cc1ccccc1)c1nc2ccccc2[nH]1)c1ccccc1-c1ccccc1 (centres undefined)	.	.	40	.
c1ccc(-c2cc(CSc3nc4ccccc4[nH]3)no2)cc1	.	.	33	.
COc1ccc(-n2c(=O)c3ccc(C(=O)NCCc4ccccc4)cc3n(CC(=O)Nc3ccc(C)cc3C)c2=O)cc1	.	.	.	.
COC(=O)c1cc2cc(NC(=O)c3cccc(Cl)c3)ccc2s1	.	.	.	36.4
CCc1nc(-c2cccc(NC(=O)C3CC(=O)N(c4ccccc4)C3)c2)no1 (centres undefined)	.	.	.	.
SMILES	USP28 block	OTUD3 inh	USP17 inh	USP30 inh
Cc1nccnc1CCC1COCCN1C(=O)c1ccc2n[nH]nc2c1 (centres undefined)	.	.	.	31.4
O=C(CSc1nnnn1-c1ccc(O)cc1)c1cccc([N+](=O)[O-])c1	.	.	.	.
O=C(CCSCc1ccccc1F)NCCc1ccccc1	.	.	.	.
c1ccc(CCN2CCn3c(nc4ccccc43)C2)cc1	.	.	.	.
COCCN(C)C(=O)c1nc2c(s1)CCCN2c1ccccc1	.	.	.	.
COc1ccc(OC)c(NC(=O)CNC(=O)c2cc3c(OC)cccc3[nH]2)c1	.	.	64	.
COc1ccc(Cl)cc1NC(=O)Cn1c(=O)n(CCC(=O)NC2CCCC2)c(=O)c2ccccc21	.	.	.	.
CC(C)c1noc(-c2ccnc(-n3cnc(C(=O)N4CCCC4)c3)c2)n1	.	.	.	.

Compound activity as filed in PubChem.
